Data on 21 compounds can be found in PubChem BioAssay (NCI).

About 79,000 compounds went through this panel and 15% of them were active in at least one assay; those are over-represented in the sample as a whole. Values without a mark were called inactive. The source made the active and inactive calls. Cut-off read from the data, not from the text of the source: active = growth inhibition above about 70%; inactive = the rest.

The nature of assay [1]: NCI Yeast Anticancer Drug Screen. Data for the rad50 strain (AID 155).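 Note: 0% = growth of vehicle-only cultures of the same strain.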 The conditions noted are these: S. cerevisiae rad50 strain growth inhibition; at 50.0 µM; hits give high values. In short, it runs like this: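 A DNA repair-deficient yeast mutant serves as the test organism; compound-induced growth inhibition is calculated against vehicle-treated cells.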
Assay [2] in a line: NCI Yeast Anticancer Drug Screen. Data for the mec2-1 strain (AID 157). The conditions noted are these: S. cerevisiae mec2-1 strain, at 50.0 µM, hits give high values. Summed up:
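Test agents were screened against the mec2-1 yeast strain, with defined DNA repair or cell cycle alteration. Growth was scored as inhibition against vehicle-only controls.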

The nature of assay [3]: NCI Yeast Anticancer Drug Screen. Data for the sgs1 mgt1 strain (AID 161).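 Note: 0% = growth of cultures given vehicle only.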 The conditions noted are these: S. cerevisiae sgs1 mgt1 strain, at 50.0 µM, hits give high values. In short, it runs like this:
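Inhibition of yeast growth, normalised to vehicle-treated controls, is reported for a strain bearing genetic alterations in DNA damage repair.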

Assay [4] can be described thus: NCI Yeast Anticancer Drug Screen. Data for the cln2 rad14 strain (AID 165).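 Note: 0% = growth equal to vehicle treated cultures.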 The conditions noted are these: S. cerevisiae cln2 rad14 strain, at 50.0 µM, hits give high values. Summed up:
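Growth of compound-exposed yeast (cln2 rad14 genotype) measured and expressed as inhibition relative to vehicle.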

The nature of assay [5]: NCI Yeast Anticancer Drug Screen. Data for the bub3 strain (AID 167). The conditions noted are these: S. cerevisiae bub3 mutant strain, at 50.0 µM, hits give high values. In short, it runs like this: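 Inhibition values come from growth of compound-treated mutant yeast normalised to vehicle-treated controls.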
Assay [6] can be described thus: NCI Yeast Anticancer Drug Screen. Data for the mlh1 rad18 strain (AID 175). As to conditions: S. cerevisiae mlh1 rad18 strain growth inhibition; at 50.0 µM; hits give high values. In short, it runs like this:
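In this whole-cell yeast screen, a strain with altered DNA damage repair is challenged with compound, and its growth is measured against matched vehicle-treated controls.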

In the case of `COc1cc2c(c(Cl)c1O)C(=O)OC2`, the growth inhibition is -4.25% in assay [1]; -7.8% in assay [2]; 12.8% in assay [3]; 3.55% in assay [4]; -6.8% in assay [5]; 17.4% in assay [6].
Regarding `CCOC(=O)C1CC2(CCC(=O)O2)C(=O)O1` (stereo unspecified), the growth inhibition is -5.15% in assay [1]; -5.95% in assay [2]; -20.6% in assay [3]; 3.05% in assay [4]; -5.75% in assay [5]; -6.85% in assay [6].
For the compound `O=C(C1=Cc2ccccc2OC1)N1CCN(c2ccccc2Cl)CC1`, the growth inhibition in assay [1] is 12.3%; in assay [2], 20.2%; in assay [3] it was 34.6%; in assay [4], 24.4%; in assay [5] it was 38%; in assay [6], 40.1%.
Take `COc1ccc2c(c1)OC(C)(C)C(c1ccccc1)=C2c1ccc(OCCN2CCCC2)cc1`: the growth inhibition in assay [1] was 99.6% (active); in assay [2], 99.8% (active); in assay [3], 99.9% (active); in assay [4] it was 99.3% (active); in assay [5] it was 99.3% (active); in assay [6], 99.7% (active).
As for `O=C(CCN1CCCCC1)C(O)(c1ccccc1)c1ccccc1`, the growth inhibition in assay [1] was 19.2%; in assay [2], -2%; in assay [3] it was 24.7%; in assay [4], -6.05%; in assay [5], -10.4%; in assay [6] it was 14.2%.
For the compound `CN(C)c1ccccc1CCCCCBr`, the growth inhibition in assay [1] is 8.35%; in assay [2], 5.5%; in assay [3], 5.5%; in assay [4] it was -37.1%; in assay [5], -6.7%; in assay [6] it was 3.75%.
Regarding `C[C@@H]1CN[C@@H](C)CN1`, the growth inhibition in assay [1] is -35.2%; in assay [2], -30.3%; in assay [3], -17.4%; in assay [4], -8.25%; in assay [5], -0.6%; in assay [6], 3.8%.
On to `O=C1OC(c2ccc(Cl)cc2)=N/C1=C\c1ccc(Cl)c(Cl)c1`, for which the growth inhibition in assay [1] is 35.7%; in assay [2] it was 19.1%; in assay [3], 59.4%; in assay [4] it was 19.2%; in assay [5] it was 38.5%; in assay [6] it was 31.7%.
`CC1CCC23C1CC(CC(=O)C2(C)O)C3(C)C` (stereo unspecified): the growth inhibition is 4.75% in assay [1]; 6% in assay [2]; 5.2% in assay [3]; -49.4% in assay [4]; -21.1% in assay [5]; 5.05% in assay [6].
For the compound `CCN(CC)c1ccc(/C=N\NC(=O)CCCC(=O)N/N=C/c2ccc(N(CC)CC)cc2)cc1`, the growth inhibition in assay [1] was -27.6%; in assay [2] it was 2.65%; in assay [3], -22.9%; in assay [4], -21.9%; in assay [5] it was 5%; in assay [6] it was -30.4%.
On to `O=C(Nc1cccc([N+](=O)[O-])c1)C(=O)C(C(=O)c1ccccc1-c1ccccc1)C1OC(=O)c2ccccc21` (stereo unspecified), for which the growth inhibition was 27.9% in assay [1]; 3.45% in assay [2]; 17.9% in assay [3]; -45% in assay [4]; -6.85% in assay [5]; 10.1% in assay [6].
On to `COC(=O)C1CC=CCCC1=O` (stereo unspecified), for which the growth inhibition is -3.8% in assay [1]; -10.8% in assay [2]; 23.7% in assay [3]; 12.2% in assay [4]; 43.7% in assay [5]; 5.65% in assay [6].
Consider `COc1ccc(CC(=O)c2c(OC)c3c(c4c2OC(C)(C)CC4)OC(C)(C)CC3)cc1OC`, for which the growth inhibition in assay [1] was 21.1%; in assay [2], -14.8%; in assay [3], 8.1%; in assay [4] it was 16.5%; in assay [5] it was 33.9%; in assay [6] it was 34.4%.
On to `c1coc(CNc2ncnc3nccnc23)c1`, for which the growth inhibition in assay [1] is -16.9%; in assay [2], -4.35%; in assay [3], -15.6%; in assay [4] it was -20.2%; in assay [5] it was -32.5%; in assay [6], -4.45%.
Turning to `Cc1ccc(NC(=O)Oc2ccc(Cl)cc2Cl)cc1NC(=O)Oc1ccc(Cl)cc1Cl`, the growth inhibition in assay [1] is -20.1%; in assay [2], -1.15%; in assay [3] it was -13.3%; in assay [4], -13.1%; in assay [5] it was -3.2%; in assay [6], -42.7%.
Regarding `NC(=NCc1ccncc1)N/N=C\c1ccnc2ccccc12`, the growth inhibition was 4.15% in assay [1]; 10.9% in assay [2]; 7.75% in assay [3]; -13.7% in assay [4]; -9.5% in assay [5]; 7.75% in assay [6].
For the compound `CC(=O)Nc1ccc(Cc2[nH]c(=O)[nH]c(=O)c2Br)cc1`, the growth inhibition in assay [1] is 4.3%; in assay [2], -30.9%; in assay [3], -19.6%; in assay [4], -0.6%; in assay [5], 1.05%; in assay [6], -16.2%.
As to `COCc1cc(C(C)(C)C)cc(CNC2CCCCC2)c1O`, the growth inhibition in assay [1] is 16%; in assay [2] it was 12.2%; in assay [3], 27.1%; in assay [4] it was 13.4%; in assay [5], 12.5%; in assay [6], 10.7%.
As for `CCOC(=O)C1S(=O)(=O)OCCOS1(=O)=O`, the growth inhibition in assay [1] is -19.2%; in assay [2], -26.6%; in assay [3], -7.45%; in assay [4], 0.75%; in assay [5] it was -14.8%; in assay [6], -27.8%.
`CCCCCC(=O)c1ccccc1`: the growth inhibition in assay [1] is -27.9%; in assay [2], -16.5%; in assay [3], -19.3%; in assay [4], -23.9%; in assay [5], -8.8%; in assay [6], -6.1%.
For `CC1(C)C[C@H](OC2CCCCO2)[C@H]2O[C@@]2(C)C1` (stereo partly specified), the growth inhibition was 10.8% in assay [1]; 4.3% in assay [2]; -29.8% in assay [3]; 1.1% in assay [4]; 18.4% in assay [5]; 3.95% in assay [6].
